# Experimental data as given in PMC7862700, “An all-to-all approach to the identification of sequence-specific readers for epigenetic DNA modifications on cytosine”.
# Experiments:
# Experiment in all cases: DAPPL (digital affinity profiling via proximity ligation, sequencing); 10 mM Tris-HCl pH 7.5, 50 mM NaCl, 1 mM DTT, 4% glycerol, room temperature, 30 min; GST-TFs on glutathione beads, 16-mer random dsDNA library, 0.1% formaldehyde crosslink after washing; high values mean tight binding
# FEV = biological target: T1, FEV (Homo sapiens, UniProt Q99581 1-238); conditions: protein: recombinant; tags: N-terminal GST; dsDNA, one strand shown
# T1 sequence: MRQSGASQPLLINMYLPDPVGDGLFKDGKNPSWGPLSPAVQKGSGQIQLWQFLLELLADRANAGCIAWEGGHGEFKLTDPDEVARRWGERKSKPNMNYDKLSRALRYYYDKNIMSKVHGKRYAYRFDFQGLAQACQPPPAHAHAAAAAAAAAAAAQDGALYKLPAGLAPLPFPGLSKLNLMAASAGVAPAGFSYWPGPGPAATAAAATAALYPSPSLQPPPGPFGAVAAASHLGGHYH
# Summary of the method: (§1)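 Beads coated with glutathione captured GST-fused human transcription factors that had been expressed in yeast, and the factors were then given DNA barcodes and pooled with a tag-only sample. The pools were incubated with 200 nmole of a random double-stranded 16-mer DNA library in Tris/NaCl/DTT/glycerol buffer for 30 min at room temperature, washed, crosslinked with 0.1% formaldehyde and proximity-ligated with BsaI/T4 ligase at 37 °C for 1 h. PCR amplification and Illumina NextSeq500 sequencing came last. Binding signal is each hexamer's read frequency for a factor divided by its frequency for the tag-only sample.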
# ETV5 = ETV5 (Homo sapiens, UniProt P41161 1-510); conditions: protein: recombinant; tags: N-terminal GST; dsDNA, one strand shown
# Summary of the method: as §1
# HSF1 = HSF1 (Homo sapiens, UniProt Q00613 1-529); conditions: protein: recombinant; tags: N-terminal GST; chain copies: 3; dsDNA, one strand shown
# Summary of the method: as §1
# SPIC = biological target: T2, SPIC (Homo sapiens, UniProt Q8N5J4 1-248); conditions: protein: recombinant; tags: N-terminal GST; dsDNA, one strand shown
# T2 sequence: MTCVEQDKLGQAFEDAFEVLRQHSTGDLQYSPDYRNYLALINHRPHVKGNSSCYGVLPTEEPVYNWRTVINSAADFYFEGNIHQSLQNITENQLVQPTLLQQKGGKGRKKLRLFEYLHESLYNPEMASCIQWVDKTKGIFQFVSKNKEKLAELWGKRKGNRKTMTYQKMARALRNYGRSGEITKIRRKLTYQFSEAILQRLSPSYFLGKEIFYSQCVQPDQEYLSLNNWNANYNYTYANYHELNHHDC
# Summary of the method: as §1
# ELF4 = ELF4 (Homo sapiens, UniProt Q99607 1-663); conditions: protein: recombinant; tags: N-terminal GST; dsDNA, one strand shown
# Summary of the method: as §1
# ELK4 = biological target: T3, ELK4 (Homo sapiens, UniProt P28324-2 1-405); conditions: protein: recombinant; tags: N-terminal GST; dsDNA, one strand shown
# T3 sequence: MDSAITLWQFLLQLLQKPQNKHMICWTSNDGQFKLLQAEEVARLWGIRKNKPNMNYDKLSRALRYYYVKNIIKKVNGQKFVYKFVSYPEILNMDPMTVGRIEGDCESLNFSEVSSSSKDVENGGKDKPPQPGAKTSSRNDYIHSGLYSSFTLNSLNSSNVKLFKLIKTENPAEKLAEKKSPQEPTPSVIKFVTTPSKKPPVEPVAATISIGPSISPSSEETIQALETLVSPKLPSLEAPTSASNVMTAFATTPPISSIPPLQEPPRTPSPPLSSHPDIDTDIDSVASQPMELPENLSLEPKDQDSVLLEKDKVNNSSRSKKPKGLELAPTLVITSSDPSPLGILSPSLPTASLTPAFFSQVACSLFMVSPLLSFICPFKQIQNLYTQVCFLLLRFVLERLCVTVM
# Summary of the method: as §1
# ETV2 = biological target: T4, ETV2 (Homo sapiens, UniProt O00321 1-342); conditions: protein: recombinant; tags: N-terminal GST; dsDNA, one strand shown
# T4 sequence: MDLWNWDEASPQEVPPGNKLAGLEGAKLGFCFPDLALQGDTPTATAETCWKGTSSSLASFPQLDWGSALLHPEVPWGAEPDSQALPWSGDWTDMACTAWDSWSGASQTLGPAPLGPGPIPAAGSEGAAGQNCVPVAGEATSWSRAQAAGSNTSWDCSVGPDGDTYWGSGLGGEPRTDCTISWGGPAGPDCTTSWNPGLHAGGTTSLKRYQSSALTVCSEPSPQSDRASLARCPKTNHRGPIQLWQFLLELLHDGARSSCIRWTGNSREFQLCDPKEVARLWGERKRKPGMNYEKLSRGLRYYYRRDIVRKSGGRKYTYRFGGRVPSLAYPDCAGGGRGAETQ
# Summary of the method: as §1
# ELF3 = biological target: T5, ELF3 (Homo sapiens, UniProt P78545 1-371); conditions: protein: recombinant; tags: N-terminal GST; dsDNA, one strand shown
# T5 sequence: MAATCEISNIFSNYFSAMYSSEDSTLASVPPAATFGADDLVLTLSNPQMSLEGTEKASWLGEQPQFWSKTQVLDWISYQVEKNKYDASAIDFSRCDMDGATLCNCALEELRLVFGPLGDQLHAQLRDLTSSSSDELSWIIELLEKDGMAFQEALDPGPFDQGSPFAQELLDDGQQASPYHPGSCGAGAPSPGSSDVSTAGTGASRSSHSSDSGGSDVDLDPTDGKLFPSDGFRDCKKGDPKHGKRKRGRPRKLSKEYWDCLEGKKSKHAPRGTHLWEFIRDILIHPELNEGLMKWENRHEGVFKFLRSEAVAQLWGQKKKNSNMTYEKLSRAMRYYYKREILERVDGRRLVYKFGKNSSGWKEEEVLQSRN
# Summary of the method: as §1
# CRX = CRX (Homo sapiens, UniProt O43186 1-299); conditions: protein: recombinant; tags: N-terminal GST; dsDNA, one strand shown
# Summary of the method: as §1
# ETV1 = ETV1 (Homo sapiens, UniProt P50549 1-477); conditions: protein: recombinant; tags: N-terminal GST; dsDNA, one strand shown
# Summary of the method: as §1
# ERF = biological target: T6, ERF (Homo sapiens, UniProt P50548 1-548); conditions: protein: recombinant; tags: N-terminal GST; dsDNA, one strand shown
# T6 sequence: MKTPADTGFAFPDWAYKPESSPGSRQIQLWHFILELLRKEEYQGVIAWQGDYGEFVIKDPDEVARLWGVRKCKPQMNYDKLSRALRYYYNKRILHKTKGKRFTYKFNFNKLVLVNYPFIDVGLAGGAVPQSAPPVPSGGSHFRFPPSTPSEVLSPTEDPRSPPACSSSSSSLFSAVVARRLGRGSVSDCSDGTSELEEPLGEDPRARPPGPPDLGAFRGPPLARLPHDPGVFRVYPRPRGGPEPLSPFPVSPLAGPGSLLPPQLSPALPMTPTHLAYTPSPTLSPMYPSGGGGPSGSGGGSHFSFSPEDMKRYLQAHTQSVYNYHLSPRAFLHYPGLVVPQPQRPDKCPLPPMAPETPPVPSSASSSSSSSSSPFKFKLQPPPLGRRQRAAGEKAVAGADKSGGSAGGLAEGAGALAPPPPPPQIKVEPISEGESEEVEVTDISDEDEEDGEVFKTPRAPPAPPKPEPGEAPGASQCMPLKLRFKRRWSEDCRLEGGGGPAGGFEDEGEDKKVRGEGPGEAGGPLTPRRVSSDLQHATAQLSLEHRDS
# Summary of the method: as §1
# ETV3L = biological target: T7, ETV3L (Homo sapiens, UniProt Q6ZN32 1-361); conditions: protein: recombinant; tags: N-terminal GST; dsDNA, one strand shown
# T7 sequence: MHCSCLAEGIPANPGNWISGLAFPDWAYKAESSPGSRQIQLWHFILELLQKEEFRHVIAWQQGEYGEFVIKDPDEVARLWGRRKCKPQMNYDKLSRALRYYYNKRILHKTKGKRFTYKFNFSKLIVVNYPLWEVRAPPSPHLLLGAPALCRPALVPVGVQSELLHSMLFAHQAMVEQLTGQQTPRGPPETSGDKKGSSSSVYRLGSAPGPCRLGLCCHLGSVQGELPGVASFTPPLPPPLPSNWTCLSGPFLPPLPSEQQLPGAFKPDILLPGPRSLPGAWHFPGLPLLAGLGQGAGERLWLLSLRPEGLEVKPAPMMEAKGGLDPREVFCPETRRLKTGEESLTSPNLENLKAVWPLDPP
# Summary of the method: as §1
# ETS2 = biological target: T8, ETS2 (Homo sapiens, UniProt P15036 1-469); conditions: protein: recombinant; tags: N-terminal GST; dsDNA, one strand shown
# T8 sequence: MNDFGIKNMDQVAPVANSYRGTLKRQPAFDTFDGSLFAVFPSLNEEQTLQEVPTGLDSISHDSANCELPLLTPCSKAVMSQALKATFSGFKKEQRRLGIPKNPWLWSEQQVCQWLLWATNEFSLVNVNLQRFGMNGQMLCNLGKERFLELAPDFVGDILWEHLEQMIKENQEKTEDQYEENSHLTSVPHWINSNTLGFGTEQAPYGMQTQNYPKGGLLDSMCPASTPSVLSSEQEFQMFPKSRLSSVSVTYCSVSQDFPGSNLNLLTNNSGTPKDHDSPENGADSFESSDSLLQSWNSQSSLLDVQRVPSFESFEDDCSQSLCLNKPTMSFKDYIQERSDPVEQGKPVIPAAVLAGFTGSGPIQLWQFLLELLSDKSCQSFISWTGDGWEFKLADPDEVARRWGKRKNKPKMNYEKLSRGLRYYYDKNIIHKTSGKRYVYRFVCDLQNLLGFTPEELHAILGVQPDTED
# Summary of the method: as §1
# SPDEF = biological target: T9, SPDEF (Homo sapiens, UniProt O95238 1-335); conditions: protein: recombinant; tags: N-terminal GST; dsDNA, one strand shown
# T9 sequence: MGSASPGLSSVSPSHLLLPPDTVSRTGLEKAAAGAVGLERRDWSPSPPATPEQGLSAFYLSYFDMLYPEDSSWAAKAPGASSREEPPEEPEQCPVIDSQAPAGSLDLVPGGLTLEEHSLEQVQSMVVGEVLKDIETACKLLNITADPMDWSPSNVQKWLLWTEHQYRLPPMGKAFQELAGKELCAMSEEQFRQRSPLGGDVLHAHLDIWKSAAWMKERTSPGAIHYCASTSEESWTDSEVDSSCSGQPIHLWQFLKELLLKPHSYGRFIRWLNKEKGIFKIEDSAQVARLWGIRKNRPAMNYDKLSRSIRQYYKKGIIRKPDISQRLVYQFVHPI
# Summary of the method: as §1
# ETV7 = biological target: T10, ETV7 (Homo sapiens, UniProt Q9Y603 1-341); conditions: protein: recombinant; tags: N-terminal GST; dsDNA, one strand shown
# T10 sequence: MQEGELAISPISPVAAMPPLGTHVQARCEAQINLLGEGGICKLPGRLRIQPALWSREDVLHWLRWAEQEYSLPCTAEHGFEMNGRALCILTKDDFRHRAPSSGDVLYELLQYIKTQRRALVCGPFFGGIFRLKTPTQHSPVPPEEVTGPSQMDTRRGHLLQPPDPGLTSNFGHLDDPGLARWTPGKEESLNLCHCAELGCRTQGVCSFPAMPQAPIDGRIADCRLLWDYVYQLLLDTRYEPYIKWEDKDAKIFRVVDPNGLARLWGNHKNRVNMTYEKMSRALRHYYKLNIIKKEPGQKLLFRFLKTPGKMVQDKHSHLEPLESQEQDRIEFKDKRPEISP
# Summary of the method: as §1
# ELF5 = biological target: T11, ELF5 (Homo sapiens, UniProt Q9UKW6-2 1-255); conditions: protein: recombinant; tags: N-terminal GST; dsDNA, one strand shown
# T11 sequence: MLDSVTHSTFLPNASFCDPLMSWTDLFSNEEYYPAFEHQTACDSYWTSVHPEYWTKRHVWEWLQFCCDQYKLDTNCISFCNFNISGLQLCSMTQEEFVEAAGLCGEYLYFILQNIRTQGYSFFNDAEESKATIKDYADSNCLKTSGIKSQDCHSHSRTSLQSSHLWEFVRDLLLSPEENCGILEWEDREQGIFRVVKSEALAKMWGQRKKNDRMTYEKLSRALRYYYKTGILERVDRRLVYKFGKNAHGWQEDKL
# Summary of the method: as §1
# ETV3 = biological target: T12, ETV3 (Homo sapiens, UniProt P41162-2 1-143); conditions: protein: recombinant; tags: N-terminal GST; dsDNA, one strand shown
# T12 sequence: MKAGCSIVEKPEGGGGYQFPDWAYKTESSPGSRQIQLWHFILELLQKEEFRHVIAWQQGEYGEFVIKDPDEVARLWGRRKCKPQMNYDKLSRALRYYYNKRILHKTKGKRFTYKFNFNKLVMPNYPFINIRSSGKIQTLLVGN
# Summary of the method: as §1
# ETV6 = ETV6 (Homo sapiens, UniProt P41212 1-452); conditions: protein: recombinant; tags: N-terminal GST; dsDNA, one strand shown
# Summary of the method: as §1
# Chain of ETV5 (P41161 whole entry): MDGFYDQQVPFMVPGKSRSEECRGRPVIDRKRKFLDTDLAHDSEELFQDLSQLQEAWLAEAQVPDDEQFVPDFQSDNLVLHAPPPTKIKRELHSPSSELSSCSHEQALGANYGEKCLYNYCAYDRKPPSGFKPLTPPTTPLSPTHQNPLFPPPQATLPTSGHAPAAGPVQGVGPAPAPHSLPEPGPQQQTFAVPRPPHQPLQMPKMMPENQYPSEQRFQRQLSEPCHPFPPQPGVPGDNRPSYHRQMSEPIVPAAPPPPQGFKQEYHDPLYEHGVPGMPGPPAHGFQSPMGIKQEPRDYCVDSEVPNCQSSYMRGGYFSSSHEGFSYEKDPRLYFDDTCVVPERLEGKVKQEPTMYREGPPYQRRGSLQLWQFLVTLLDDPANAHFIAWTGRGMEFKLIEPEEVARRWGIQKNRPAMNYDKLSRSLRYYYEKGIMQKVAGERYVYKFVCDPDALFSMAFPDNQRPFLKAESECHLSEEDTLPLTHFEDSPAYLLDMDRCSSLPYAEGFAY
# Chain of CRX (O43186 whole entry): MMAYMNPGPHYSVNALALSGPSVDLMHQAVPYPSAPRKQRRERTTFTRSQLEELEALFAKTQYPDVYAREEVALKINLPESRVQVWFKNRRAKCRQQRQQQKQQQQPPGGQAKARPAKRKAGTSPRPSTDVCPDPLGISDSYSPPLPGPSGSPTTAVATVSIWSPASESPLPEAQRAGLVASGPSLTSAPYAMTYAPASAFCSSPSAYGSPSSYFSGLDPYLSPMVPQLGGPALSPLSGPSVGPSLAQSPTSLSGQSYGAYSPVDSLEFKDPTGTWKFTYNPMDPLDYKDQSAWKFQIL
# Chain of ETV6 (P41212 whole entry): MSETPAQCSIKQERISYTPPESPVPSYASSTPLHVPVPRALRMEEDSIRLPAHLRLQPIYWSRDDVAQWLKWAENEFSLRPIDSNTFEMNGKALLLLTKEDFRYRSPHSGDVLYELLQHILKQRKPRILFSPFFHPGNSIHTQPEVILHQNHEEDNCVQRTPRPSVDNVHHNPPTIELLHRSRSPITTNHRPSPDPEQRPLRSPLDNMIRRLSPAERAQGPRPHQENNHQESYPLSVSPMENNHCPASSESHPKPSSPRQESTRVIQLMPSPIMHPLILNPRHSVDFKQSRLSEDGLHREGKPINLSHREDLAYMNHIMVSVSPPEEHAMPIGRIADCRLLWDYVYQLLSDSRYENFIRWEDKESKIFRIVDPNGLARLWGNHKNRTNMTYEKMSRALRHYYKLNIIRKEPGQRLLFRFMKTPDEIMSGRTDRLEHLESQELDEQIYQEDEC
# Chain of HSF1 (Q00613 whole entry): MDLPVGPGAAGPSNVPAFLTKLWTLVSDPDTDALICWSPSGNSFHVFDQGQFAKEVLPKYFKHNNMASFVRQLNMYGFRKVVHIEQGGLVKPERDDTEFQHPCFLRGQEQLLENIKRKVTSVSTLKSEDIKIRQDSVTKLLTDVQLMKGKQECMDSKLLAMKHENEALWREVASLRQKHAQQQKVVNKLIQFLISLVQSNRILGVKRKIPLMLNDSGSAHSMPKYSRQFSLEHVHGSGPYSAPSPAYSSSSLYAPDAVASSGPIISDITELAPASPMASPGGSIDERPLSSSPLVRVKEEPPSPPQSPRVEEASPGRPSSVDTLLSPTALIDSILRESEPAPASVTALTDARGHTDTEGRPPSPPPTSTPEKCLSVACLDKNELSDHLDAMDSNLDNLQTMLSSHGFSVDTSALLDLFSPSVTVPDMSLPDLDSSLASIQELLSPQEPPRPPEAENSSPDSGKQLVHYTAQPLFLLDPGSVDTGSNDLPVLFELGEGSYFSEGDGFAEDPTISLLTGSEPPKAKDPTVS
# Chain of ELF4 (Q99607 whole entry): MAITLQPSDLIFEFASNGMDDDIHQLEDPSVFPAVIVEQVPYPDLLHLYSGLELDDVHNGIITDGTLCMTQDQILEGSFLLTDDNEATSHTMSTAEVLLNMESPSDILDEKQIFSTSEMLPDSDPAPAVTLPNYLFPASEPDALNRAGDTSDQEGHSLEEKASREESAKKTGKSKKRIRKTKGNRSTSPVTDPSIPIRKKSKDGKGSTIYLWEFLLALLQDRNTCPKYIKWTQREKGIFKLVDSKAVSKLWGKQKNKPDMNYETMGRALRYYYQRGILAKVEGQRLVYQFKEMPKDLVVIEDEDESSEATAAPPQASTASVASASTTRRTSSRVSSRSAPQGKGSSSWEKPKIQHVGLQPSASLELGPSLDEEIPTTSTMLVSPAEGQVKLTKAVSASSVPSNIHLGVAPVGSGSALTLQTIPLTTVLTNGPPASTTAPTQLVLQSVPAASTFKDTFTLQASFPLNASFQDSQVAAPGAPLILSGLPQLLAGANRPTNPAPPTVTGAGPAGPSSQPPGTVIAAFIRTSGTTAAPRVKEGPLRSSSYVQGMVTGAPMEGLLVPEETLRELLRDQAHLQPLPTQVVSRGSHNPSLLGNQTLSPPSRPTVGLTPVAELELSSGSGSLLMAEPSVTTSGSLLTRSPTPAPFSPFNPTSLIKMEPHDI
# Chain of ETV1 (P50549 whole entry): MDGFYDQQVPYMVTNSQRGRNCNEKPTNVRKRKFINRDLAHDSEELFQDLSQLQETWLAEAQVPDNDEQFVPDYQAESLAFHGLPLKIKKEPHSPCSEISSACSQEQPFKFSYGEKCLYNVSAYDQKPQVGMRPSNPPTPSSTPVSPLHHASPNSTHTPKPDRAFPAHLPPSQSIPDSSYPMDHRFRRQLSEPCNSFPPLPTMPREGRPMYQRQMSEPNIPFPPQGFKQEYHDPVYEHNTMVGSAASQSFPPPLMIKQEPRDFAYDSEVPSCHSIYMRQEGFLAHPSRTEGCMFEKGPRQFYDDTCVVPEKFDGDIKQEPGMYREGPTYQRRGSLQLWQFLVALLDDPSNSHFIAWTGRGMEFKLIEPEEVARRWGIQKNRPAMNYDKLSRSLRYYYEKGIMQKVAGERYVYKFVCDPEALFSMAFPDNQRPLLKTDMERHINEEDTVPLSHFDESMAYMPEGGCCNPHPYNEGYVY
sequence,measurement,setting,value
TTTACC,binding signal,FEV,"1.32 fold enrichment (6-mer frequency, TF over GST control)"
same,binding signal,ETV5,"1.29 fold enrichment (6-mer frequency, TF over GST control)"
same,binding signal,HSF1,"1.25 fold enrichment (6-mer frequency, TF over GST control)"
same,binding signal,SPIC,"1.17 fold enrichment (6-mer frequency, TF over GST control)"
same,binding signal,ELF4,"1.24 fold enrichment (6-mer frequency, TF over GST control)"
same,binding signal,ELK4,"1.41 fold enrichment (6-mer frequency, TF over GST control)"
same,binding signal,ETV2,"1.3 fold enrichment (6-mer frequency, TF over GST control)"
same,binding signal,ELF3,"1.2 fold enrichment (6-mer frequency, TF over GST control)"
same,binding signal,CRX,"1.48 fold enrichment (6-mer frequency, TF over GST control)"
same,binding signal,ETV1,"1.16 fold enrichment (6-mer frequency, TF over GST control)"
same,binding signal,ERF,"1.21 fold enrichment (6-mer frequency, TF over GST control)"
same,binding signal,ETV3L,"1.1 fold enrichment (6-mer frequency, TF over GST control)"
same,binding signal,ETS2,"1.28 fold enrichment (6-mer frequency, TF over GST control)"
same,binding signal,SPDEF,"1.26 fold enrichment (6-mer frequency, TF over GST control)"
same,binding signal,ETV7,"1.45 fold enrichment (6-mer frequency, TF over GST control)"
same,binding signal,ELF5,"1.2 fold enrichment (6-mer frequency, TF over GST control)"
same,binding signal,ETV3,"1.36 fold enrichment (6-mer frequency, TF over GST control)"
same,binding signal,ETV6,"1.26 fold enrichment (6-mer frequency, TF over GST control)"
